MsrA inh = inhibitors of bovine MsrA; purified bovine MsrA, absorbance read-out; inhibition, % at 15.5 µM; 0.75% of 360,000 active; AID 651718; in the data active means inhibition above about 4.5%;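 further: 0% = vehicle wells with enzyme and 100% = reference inhibitor wells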
HTR2A ag = mouse HTR2A agonism via beta-arrestin recruitment; P35363; CHO-K1 mHTR2A beta-arrestin complementation, luminescence; percent of 30 µM serotonin response; activation, % at 7.6 µM; 0.66% of 360,000 active;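 active means activation above a run cutoff, the mean activation of all tested compounds plus 3 SD, cut at about 14% in these data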;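 further: 0% = plate median of compound wells and 100% = 30 µM serotonin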
GC-B act = GC-B (human) receptor activation; HEK293-GC-B cells, CNP EC30, cGMP TR-FRET; 0% at EC30 CNP, 100% saturating CNP; activation, % at 10 µM; 0.11% of 370,000 active; AID 1920062;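 active means activation at 10 µM reaching about 35% in either raw or pattern-adjusted values, limit read from the data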
NPR1 activator = GC-A (human) enzyme activation. 0.14% of 370,000 active. activation, % at 10 µM. P16066. HEK293 GC-A cells, cGMP TR-FRET, EC30 ANP; 0% at EC30 ANP, 100% saturating ANP; in the data active means activation above about 40%
Target sequence (P16066 whole entry, looked up): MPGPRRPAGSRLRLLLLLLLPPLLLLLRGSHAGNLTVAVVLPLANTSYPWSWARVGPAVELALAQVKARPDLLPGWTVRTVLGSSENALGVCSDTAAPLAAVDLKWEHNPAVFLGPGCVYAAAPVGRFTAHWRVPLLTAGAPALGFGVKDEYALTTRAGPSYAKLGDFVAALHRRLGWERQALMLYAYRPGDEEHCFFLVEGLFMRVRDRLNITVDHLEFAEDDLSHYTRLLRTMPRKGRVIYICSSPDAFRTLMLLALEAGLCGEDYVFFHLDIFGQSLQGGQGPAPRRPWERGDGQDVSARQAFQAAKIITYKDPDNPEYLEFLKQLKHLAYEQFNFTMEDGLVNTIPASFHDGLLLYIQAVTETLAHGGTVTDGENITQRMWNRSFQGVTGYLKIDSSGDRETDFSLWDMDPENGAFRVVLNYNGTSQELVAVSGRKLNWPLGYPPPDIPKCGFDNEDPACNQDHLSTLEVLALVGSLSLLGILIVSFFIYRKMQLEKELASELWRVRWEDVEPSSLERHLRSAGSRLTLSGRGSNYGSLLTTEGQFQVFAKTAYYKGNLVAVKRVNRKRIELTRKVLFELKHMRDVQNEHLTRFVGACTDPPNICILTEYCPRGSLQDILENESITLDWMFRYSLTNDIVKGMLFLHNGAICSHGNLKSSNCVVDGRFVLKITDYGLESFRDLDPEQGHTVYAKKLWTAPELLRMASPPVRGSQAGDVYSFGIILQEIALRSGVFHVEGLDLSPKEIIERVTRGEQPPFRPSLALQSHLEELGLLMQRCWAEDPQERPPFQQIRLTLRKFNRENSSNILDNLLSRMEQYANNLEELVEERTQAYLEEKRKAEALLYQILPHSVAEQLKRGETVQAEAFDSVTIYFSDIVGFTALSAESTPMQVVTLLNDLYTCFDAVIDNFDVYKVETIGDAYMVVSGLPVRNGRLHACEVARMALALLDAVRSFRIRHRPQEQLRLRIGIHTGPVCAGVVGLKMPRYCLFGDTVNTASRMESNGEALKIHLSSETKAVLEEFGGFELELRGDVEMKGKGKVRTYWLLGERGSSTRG
bovine MsrA act = activators of bovine methionine sulfoxide reductase A | purified bovine MsrA, absorbance read-out | 0.3% of 360,000 active | AID 602163 | activation, % at 10.6 µM; in the data active means activation above about 7.5%;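 further: 0% = vehicle and 100% = reference activator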
OPRM1 ag = counter-screen for mouse HTR2A agonists: human mu opioid receptor agonists; AID 624380; shares compounds with HTR2A ag; 5.3% of 2,300 active; activation, % at 9.3 µM; U2OS OPRM1 beta-arrestin PathHunter, luminescence; DMSO 0%, DAMGO 9.3 µM 100%;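 active means mean activation above the mean of DMSO-only wells plus 3 SD, cut at about 0.5% in these data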
HTR2A ag conf = confirmation of mouse HTR2A serotonin receptor agonists; CHO-K1 PathHunter beta-arrestin recruitment, luminescence; DMSO 0%, 30 µM serotonin 100%; AID 624381; 19% of 2,300 active; shares compounds with HTR2A ag; activation, % at 7.6 µM;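 active means mean activation across triplicates above the hit threshold derived in the original primary screen, cut at about 15% in these data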
Numbers without * were called inactive. Most compounds without a hit are left out; they make up all but 1.8% or so of the library.

`CN(C(=O)c1cccc(NC(=O)Cc2ccc(NC(=O)C3CCCN(C(=O)CCc4ccccc4)C3)cc2)c1)C1CCCCC1` (stereo not given) gave MsrA inh -0.1, HTR2A ag -1.6, GC-B act -1.1, NPR1 activator 4.5 and bovine MsrA act -3.8.
`COc1ccc(/C=C(/C#N)S(=O)(=O)c2ccc(C)cc2)cc1` gave MsrA inh -0.1, HTR2A ag 2.1, GC-B act 0.9, NPR1 activator -1.9 and bovine MsrA act -0.8.
`Cc1ccc([C@@H]2[C@@H]3C(=O)N(C)C(=O)[C@@H]3[C@]3(C)C(=O)N(Cc4ccccn4)CC(=O)N23)o1` gave MsrA inh 3.1, HTR2A ag 16.6*, GC-B act 9.8, NPR1 activator 0.1, bovine MsrA act -2.3, OPRM1 ag -0.6 and HTR2A ag conf -2.2.
For Cn1ccnc1CN1CCC[C@]2(CC[C@H](CCC#N)O2)C1 the results were GC-B act -2.8 and NPR1 activator 0.6.
CCN(CC(=O)Nc1ccc(OC)cc1)C(=O)C1CC(=O)N(Cc2ccccc2)C1 (stereo not given) was read as MsrA inh 0.1, HTR2A ag 16.2*, GC-B act -0.4, NPR1 activator 2.1, bovine MsrA act -1.9, OPRM1 ag -0.4 and HTR2A ag conf -5.7.
CC(=O)N(C)c1ccc(N=Nc2c(C)[nH]n(C(N)=S)c2=O)cc1 was read as MsrA inh 4.1, HTR2A ag 6.0, GC-B act -5.2, NPR1 activator 1.0 and bovine MsrA act -5.3.
Screening Cc1ccc(NC(=O)/C(C#N)=C/c2cccs2)c(C)c1 returned MsrA inh 1.1, HTR2A ag 1.7, GC-B act -5.9, NPR1 activator 1.2 and bovine MsrA act 2.2.
For O=C1C=C(c2ccc(F)cc2OCc2ccccc2)C[C@@H](c2ccc(Cl)cc2)C1 the results were MsrA inh -1.1, HTR2A ag 4.7, GC-B act 16.3, NPR1 activator 8.4 and bovine MsrA act -3.4.
COC(=O)C(C)n1nnc2sc(-c3ccccc3)cc2c1=O (stereo not given) was read as MsrA inh 1.8, HTR2A ag 15.6*, GC-B act 2.2, NPR1 activator 6.9, bovine MsrA act -1.5, OPRM1 ag -0.4 and HTR2A ag conf 0.0.
For O=C(c1ccc(Br)s1)N1CCN(Cc2ccc3c(c2)OCO3)CC1 the results were MsrA inh -0.7, HTR2A ag -4.5, GC-B act 1.4, NPR1 activator 3.4 and bovine MsrA act 2.6.
`OCCN1CCN(c2ncnc3scc(-c4ccc(F)cc4)c23)CC1` gave MsrA inh -0.5, HTR2A ag 15.8*, GC-B act -0.8, NPR1 activator 0.3, bovine MsrA act -8.5, OPRM1 ag -0.2 and HTR2A ag conf 4.6.
Screening CC(=O)c1ccc(NC(=O)C(C)O/N=C(\N)c2ccccc2)cc1 (stereo not given) returned MsrA inh -0.8, HTR2A ag 15.2*, GC-B act -3.8, NPR1 activator 0.1, bovine MsrA act -6.3, OPRM1 ag -0.5 and HTR2A ag conf -4.4.
Screening O=C1NC[C@@H](Cc2cccc3ccccc23)N(CC2(c3ccccc3)CC2)C1=O returned MsrA inh -0.5, HTR2A ag 16.0*, GC-B act -17.6, NPR1 activator -7.0, bovine MsrA act -10.5, OPRM1 ag -0.8 and HTR2A ag conf -2.1.
Screening O=C(CSc1nc2ccc(Nc3nc(N4CCOCC4)nc(N4CCOCC4)n3)cc2s1)Nc1ccccc1F returned MsrA inh 0.4, HTR2A ag 15.5*, GC-B act -2.4, NPR1 activator -2.9, bovine MsrA act -0.6, OPRM1 ag -0.3 and HTR2A ag conf -2.1.
NC(=S)NN=Cc1ccc(-c2ccc(S(=O)(=O)Nc3ncccn3)cc2)o1 was read as MsrA inh 3.2, HTR2A ag -2.0, GC-B act 0.5, NPR1 activator 4.7 and bovine MsrA act -6.7.
Screening COc1ccccc1C=C1SC(=S)NC1=O returned MsrA inh 1.2, HTR2A ag 11.2, GC-B act -0.1, NPR1 activator 3.4 and bovine MsrA act -9.0.
`COCCNC(=S)N(CCc1c(C)[nH]c2ccc(F)cc12)Cc1ccco1` gave MsrA inh -0.4, HTR2A ag 27.9*, GC-B act -5.7, NPR1 activator -6.6, bovine MsrA act -0.1, OPRM1 ag -0.3 and HTR2A ag conf -2.8.
Screening Cc1ccc2nc(NCCc3ccccc3)c3nncn3c2c1 returned MsrA inh 0.1, HTR2A ag 0.8, GC-B act 3.9, NPR1 activator 2.1 and bovine MsrA act -4.0.
`Cc1ccccc1Nc1nc(N)nc(COC(=O)[C@@H](NC(=O)c2c(F)cccc2F)C(C)C)n1` gave MsrA inh 0.5, HTR2A ag 3.1, GC-B act -0.5, NPR1 activator 0.8 and bovine MsrA act 0.7.
For COC(=O)[C@H](C(C)C)N(CCCc1cn(CC2CCCCC2)nn1)S(=O)(=O)c1ccc(F)cc1Br the results were GC-B act 6.5 and NPR1 activator -1.7.
O=C(O)C1C2CCC(C2)C1C(=O)NCCc1cccc(Cl)c1 (stereo not given) was read as MsrA inh -1.0, HTR2A ag 24.4*, GC-B act 4.0, NPR1 activator 4.3, bovine MsrA act -2.8, OPRM1 ag -0.4 and HTR2A ag conf 1.0.
Screening CC1CCCN(c2ccc(C(=O)Nc3ccc4c(c3)OCO4)cc2[N+](=O)[O-])C1 (stereo not given) returned MsrA inh 4.2, HTR2A ag 38.4*, GC-B act 2.8, NPR1 activator 3.4, bovine MsrA act -2.6, OPRM1 ag -0.7 and HTR2A ag conf 9.3.
O=C(O)C1C2CCC(C2)C1C(=O)NCCc1ccc(F)cc1 (stereo not given) was read as MsrA inh 1.1, HTR2A ag -2.2, GC-B act 5.9, NPR1 activator -2.2 and bovine MsrA act -1.0.
`COc1cccc(C(=O)Nc2nnc(S(=O)(=O)N(C)Cc3ccccc3)s2)c1` gave MsrA inh 0.5, HTR2A ag 22.2*, GC-B act -3.3, NPR1 activator -0.8, bovine MsrA act -2.7, OPRM1 ag -0.5 and HTR2A ag conf -0.2.
`Cn1c(Oc2cccnc2CN2CCCC2)nc2cc(-c3cccc(C(F)(F)F)c3)sc2c1=O` gave MsrA inh 0.8, HTR2A ag -1.9, GC-B act -6.7, NPR1 activator 8.3 and bovine MsrA act -2.0.
Screening Cc1ccccc1-n1ccnc1SCC(=O)O returned MsrA inh 1.2, HTR2A ag 16.9*, GC-B act 1.0, NPR1 activator -3.8, bovine MsrA act 1.8, OPRM1 ag -0.7 and HTR2A ag conf -4.8.
`COc1ccc(S(=O)(=O)N2CCC(N3CCN(Cc4ccccc4)CC3)CC2)cc1` gave MsrA inh 1.4, HTR2A ag 22.1*, GC-B act -2.2, NPR1 activator -0.1, bovine MsrA act -2.4, OPRM1 ag -0.7 and HTR2A ag conf 41.5*.
For COc1ccc(-c2ccc(/C=N/NC(=O)Cc3nnc(N)s3)o2)cc1Cl the results were MsrA inh 3.2, HTR2A ag -0.1, GC-B act -5.1, NPR1 activator 0.8 and bovine MsrA act -6.0.
